For 11 sequences, binding signal results are on record in publication PMC5700166.

Where a chain is given by its changes, count along the chain named.

Common to all, as to assay: protein-binding microarray (PBM); PBM: ~300 nM protein, 6 mM HEPES pH 7.8, 80 mM KCl, 0.5 mM EDTA, 0.5 mM EGTA, 6% glycerol, 35 ng/ul poly-dIdC, 1% milk, 1 h, room temperature; Ap Aiptasia and Nv Nematostella (sea anemones) / Co Capsaspora / Aq Amphimedon (sponge) / Dm Drosophila / Hu human; RHD is the Rel homology domain; high values mean tight binding
What all share (conditions): dsDNA, one strand shown

Experiment [1] concerns the target T1, GST-Ap-NF-kB RHD (Exaiptasia pallida (Aiptasia), UniProt A0A913YAJ5 2-422).
T1 sequence: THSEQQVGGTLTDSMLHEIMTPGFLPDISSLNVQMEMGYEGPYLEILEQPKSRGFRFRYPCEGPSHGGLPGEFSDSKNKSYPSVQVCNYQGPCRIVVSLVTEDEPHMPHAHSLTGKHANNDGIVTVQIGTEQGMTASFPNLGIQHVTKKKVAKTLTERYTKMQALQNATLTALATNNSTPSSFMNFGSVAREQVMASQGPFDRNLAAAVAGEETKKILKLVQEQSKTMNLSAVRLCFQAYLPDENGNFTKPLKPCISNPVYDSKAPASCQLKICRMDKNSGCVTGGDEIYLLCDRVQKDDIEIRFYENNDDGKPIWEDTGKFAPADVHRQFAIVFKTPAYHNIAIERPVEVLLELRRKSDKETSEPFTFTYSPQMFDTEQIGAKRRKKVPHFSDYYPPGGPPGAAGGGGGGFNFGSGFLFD

Experiment [2] addresses T2, GST-Nv-NF-kB (Cys allele) (Nematostella vectensis, UniProt E5G601 2-411).
T2 sequence: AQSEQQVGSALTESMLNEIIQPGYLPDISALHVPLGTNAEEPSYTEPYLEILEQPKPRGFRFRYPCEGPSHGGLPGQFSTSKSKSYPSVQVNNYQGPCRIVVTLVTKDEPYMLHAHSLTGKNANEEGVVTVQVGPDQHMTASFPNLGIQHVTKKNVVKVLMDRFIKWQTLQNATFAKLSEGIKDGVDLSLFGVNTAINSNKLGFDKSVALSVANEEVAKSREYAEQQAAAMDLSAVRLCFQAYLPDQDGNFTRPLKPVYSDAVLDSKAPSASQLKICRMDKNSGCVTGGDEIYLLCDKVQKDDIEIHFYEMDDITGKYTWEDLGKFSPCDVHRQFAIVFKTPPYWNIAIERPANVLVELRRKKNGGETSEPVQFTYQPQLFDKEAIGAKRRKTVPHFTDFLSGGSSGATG

In experiment [3] the target is T3, GST-Nv-NF-kB (Ser allele) (Nematostella vectensis, UniProt A7UNT2 2-411).
T3 sequence: T2 sequence with Q21R, C66S, S207N, E215Q, V217A, E225K, A268E, D399E

Experiment [4] concerns the target T4, GST-Co-NF-kB (Capsaspora owczarzaki, UniProt F1ARL5 200-546).
T4 sequence: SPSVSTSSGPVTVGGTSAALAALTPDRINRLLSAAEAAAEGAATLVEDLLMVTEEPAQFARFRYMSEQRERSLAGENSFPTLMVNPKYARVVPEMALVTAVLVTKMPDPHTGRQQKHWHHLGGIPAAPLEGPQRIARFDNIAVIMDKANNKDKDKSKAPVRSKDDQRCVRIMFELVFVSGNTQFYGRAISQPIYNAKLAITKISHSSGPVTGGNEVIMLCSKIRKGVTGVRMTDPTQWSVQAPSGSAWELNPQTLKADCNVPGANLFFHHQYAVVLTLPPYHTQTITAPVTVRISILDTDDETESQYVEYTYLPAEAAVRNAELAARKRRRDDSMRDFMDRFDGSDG

Experiment [5] addresses T5, GST-Dm-Relish (Drosophila melanogaster, UniProt Q94527 99-473).
T5 sequence: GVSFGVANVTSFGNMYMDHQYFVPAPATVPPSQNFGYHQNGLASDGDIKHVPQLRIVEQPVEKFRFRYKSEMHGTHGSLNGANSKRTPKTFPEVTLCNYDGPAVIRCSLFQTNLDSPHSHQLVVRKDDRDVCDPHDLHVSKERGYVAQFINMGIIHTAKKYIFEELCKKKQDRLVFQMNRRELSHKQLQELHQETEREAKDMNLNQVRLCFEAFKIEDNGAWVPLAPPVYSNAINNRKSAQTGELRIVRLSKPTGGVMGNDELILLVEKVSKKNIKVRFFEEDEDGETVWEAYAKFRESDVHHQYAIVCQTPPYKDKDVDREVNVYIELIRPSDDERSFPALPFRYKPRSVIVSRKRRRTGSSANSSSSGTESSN

Experiment [6] deals with T6, GST-Aq-NF-kB (Amphimedon queenslandica, UniProt A9Y5G7 2-389).
T6 sequence: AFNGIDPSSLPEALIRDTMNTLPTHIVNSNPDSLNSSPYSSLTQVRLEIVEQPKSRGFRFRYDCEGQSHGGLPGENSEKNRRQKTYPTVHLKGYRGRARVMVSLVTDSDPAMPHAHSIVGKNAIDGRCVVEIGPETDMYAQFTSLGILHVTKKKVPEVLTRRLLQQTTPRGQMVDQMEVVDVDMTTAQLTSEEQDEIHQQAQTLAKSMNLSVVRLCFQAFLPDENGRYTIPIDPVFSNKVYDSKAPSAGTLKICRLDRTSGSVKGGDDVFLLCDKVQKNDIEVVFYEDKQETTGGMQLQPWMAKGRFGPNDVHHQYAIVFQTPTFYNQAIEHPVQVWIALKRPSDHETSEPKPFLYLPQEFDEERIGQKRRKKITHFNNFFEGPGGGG

Experiment [7] has as its target GST-Hu-p50 (Homo sapiens, UniProt P19838 7-356).

Chain of GST-Hu-p50 (P19838 7-356): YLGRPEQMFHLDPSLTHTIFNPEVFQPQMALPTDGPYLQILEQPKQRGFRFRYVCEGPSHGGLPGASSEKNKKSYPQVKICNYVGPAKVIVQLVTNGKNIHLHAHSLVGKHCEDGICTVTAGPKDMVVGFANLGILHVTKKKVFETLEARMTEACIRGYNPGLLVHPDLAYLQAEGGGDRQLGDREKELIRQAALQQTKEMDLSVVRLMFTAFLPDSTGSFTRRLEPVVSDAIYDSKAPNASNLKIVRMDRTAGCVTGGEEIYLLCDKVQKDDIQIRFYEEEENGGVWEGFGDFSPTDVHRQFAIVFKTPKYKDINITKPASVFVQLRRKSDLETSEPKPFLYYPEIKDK

Consider “CCGATTAACATCAATCTCCCCCCTGATGTTAATCGGGTCTTGATTCGCTTGACGCTGCTG”, for which the binding signal in experiment [1] was 7.54 z-score; in experiment [2], 5.24 z-score; in experiment [3], 7.29 z-score; in experiment [4], 8.72 z-score; in experiment [5], 4.23 z-score; in experiment [6], 5.63 z-score. The binding signal in experiment [7] was determined as 6.63 z-score.

In the case of “CCGATTAACATCAGGGGAAGTACTGATGTTAATCGGGTCTTGATTCGCTTGACGCTGCTG”, the binding signal in experiment [1] was determined as 7.14 z-score; in experiment [2], 8.22 z-score; in experiment [3] it was 9.13 z-score; in experiment [4] it was 5.32 z-score; in experiment [5], 10.7 z-score; in experiment [6] it was 7.89 z-score. In experiment [7], the binding signal stood at 6.9 z-score.

As to “CCGATTAACATCAGCAAATTCCCTGATGTTAATCGGGTCTTGATTCGCTTGACGCTGCTG”, the binding signal in experiment [1] worked out at 3.17 z-score; in experiment [2], 5.15 z-score; in experiment [3] it was 5.81 z-score; in experiment [4] it was 2.77 z-score; in experiment [5], 4.19 z-score; in experiment [6], 4.34 z-score. The binding signal in experiment [7] came to 4.19 z-score.

“CCGATTAACATCAGGATTACCCATGATGTTAATCGGGTCTTGATTCGCTTGACGCTGCTG”: the binding signal in experiment [1] worked out at 2.92 z-score; in experiment [2], 2.65 z-score; in experiment [3], 2.12 z-score; in experiment [4], 1.67 z-score; in experiment [5], 2.52 z-score; in experiment [6], 3.19 z-score. In addition, in experiment [7], the binding signal is 1.83 z-score.

As to “CCGATTAACATCAGGGGGTAAGATGATGTTAATCGGGTCTTGATTCGCTTGACGCTGCTG”, the binding signal was 3.96 z-score in experiment [1]; 3.13 z-score in experiment [2]; 3.97 z-score in experiment [3]; 5.47 z-score in experiment [4]; 1.62 z-score in experiment [5]; 3.34 z-score in experiment [6]. The binding signal in experiment [7] was 3.07 z-score.

Take “CCGATTAACATCAGGAGTGTCCCTGATGTTAATCGGGTCTTGATTCGCTTGACGCTGCTG”: the binding signal in experiment [1] was determined as 2.12 z-score; in experiment [2] it was 2.48 z-score; in experiment [3], 1.44 z-score; in experiment [4], 1.05 z-score; in experiment [5], 1.23 z-score; in experiment [6], 4.83 z-score. The same sequence had a binding signal in experiment [7] of 1.29 z-score.

“CCGATTAACATCAAAACTCCCCCTGATGTTAATCGGGTCTTGATTCGCTTGACGCTGCTG”: the binding signal is 9.31 z-score in experiment [1]; 8.47 z-score in experiment [2]; 9.96 z-score in experiment [3]; 9.22 z-score in experiment [4]; 8.02 z-score in experiment [5]; 7.6 z-score in experiment [6]. The sequence further came in with a binding signal in experiment [7] of 8.06 z-score.

With “CCGATTAACATCAGGCAAACCCCTGATGTTAATCGGGTCTTGATTCGCTTGACGCTGCTG”, the binding signal in experiment [1] worked out at 3.13 z-score; in experiment [2], 2.8 z-score; in experiment [3], 1.51 z-score; in experiment [4], 1.49 z-score; in experiment [5], 3.13 z-score; in experiment [6] it was 4.85 z-score. Besides, the binding signal in experiment [7] came to 3.63 z-score.

“CCGATTAACATCACATGTTTCCCTGATGTTAATCGGGTCTTGATTCGCTTGACGCTGCTG”: the binding signal was 2.33 z-score in experiment [1]; 3.31 z-score in experiment [2]; 4.21 z-score in experiment [3]; 4.5 z-score in experiment [4]; 1.48 z-score in experiment [5]; 4.01 z-score in experiment [6]. For the same sequence, the binding signal in experiment [7] was 1.17 z-score.

For “CCGATTAACATCAGAATTTTCCCTGATGTTAATCGGGTCTTGATTCGCTTGACGCTGCTG”, the binding signal in experiment [1] was determined as 4.45 z-score; in experiment [2] it was 7.42 z-score; in experiment [3], 7.41 z-score; in experiment [4], 5.08 z-score; in experiment [5], 2.3 z-score; in experiment [6] it was 6.44 z-score. The sequence further returned a binding signal in experiment [7] of 5.01 z-score.

Take “CCGATTAACATCAAGGGGGGTAATGATGTTAATCGGGTCTTGATTCGCTTGACGCTGCTG”: the binding signal came to 4.04 z-score in experiment [1]; 4.87 z-score in experiment [2]; 4.3 z-score in experiment [3]; 5.42 z-score in experiment [4]; 3.36 z-score in experiment [5]; 4.75 z-score in experiment [6]. The binding signal in experiment [7] amounted to 3.62 z-score.
